An excerpt weighted towards active compounds, which were near 9.5% of everything screened.
ALDH1A1 inh: ALDH1A1 (human) enzyme inhibition; Purified ALDH1A1, NADH fluorescence, propionaldehyde substrate; Potency, µM (series often up to 75.3 µM), actives largely listed as inhibitors; 220,000 compounds, 7.3% hits; active means well fitted inhibition curve with a large enough effect, not every such curve was filed as active; inconclusive means small, poorly fitted or top-dose-only effect, or another doubt; inactive means no such curve, though single readings can be large or run the other way
Target sequence (P00352 whole entry, looked up): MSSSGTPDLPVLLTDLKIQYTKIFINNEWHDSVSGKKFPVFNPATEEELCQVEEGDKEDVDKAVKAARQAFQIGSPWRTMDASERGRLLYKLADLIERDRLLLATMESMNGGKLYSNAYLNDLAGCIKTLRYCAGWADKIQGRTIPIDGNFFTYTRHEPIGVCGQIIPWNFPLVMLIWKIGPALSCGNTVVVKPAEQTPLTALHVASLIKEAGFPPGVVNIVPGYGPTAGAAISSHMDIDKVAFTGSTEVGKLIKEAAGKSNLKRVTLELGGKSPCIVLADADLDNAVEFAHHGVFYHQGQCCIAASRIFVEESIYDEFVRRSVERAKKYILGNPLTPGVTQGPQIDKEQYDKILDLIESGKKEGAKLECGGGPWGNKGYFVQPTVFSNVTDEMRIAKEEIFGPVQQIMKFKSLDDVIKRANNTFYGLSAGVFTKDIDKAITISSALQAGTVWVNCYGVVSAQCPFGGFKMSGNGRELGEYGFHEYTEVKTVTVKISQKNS
HPGD block: HPGD (human) dehydrogenase inhibition | Potency, µM, hits mostly inhibitors | AID 894 | purified HPGD, NADH fluorescence kinetic, PGE2 substrate | 150,000 compounds, 4.3% hits; active means well fitted inhibition curve with a large enough effect, not every such curve was filed as active; inconclusive means small, poorly fitted or top-dose-only effect, or another doubt; inactive means no such curve, though single readings can be large or run the other way
Target sequence (P15428 whole entry, looked up): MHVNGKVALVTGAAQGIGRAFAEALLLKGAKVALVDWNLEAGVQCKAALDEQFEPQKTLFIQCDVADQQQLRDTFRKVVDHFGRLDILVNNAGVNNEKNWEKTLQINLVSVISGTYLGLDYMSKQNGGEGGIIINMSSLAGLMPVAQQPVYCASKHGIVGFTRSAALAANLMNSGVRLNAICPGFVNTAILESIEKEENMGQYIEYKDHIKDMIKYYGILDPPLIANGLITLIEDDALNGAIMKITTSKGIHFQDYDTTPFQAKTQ
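NADH formation kinetics: reaction with 30 uM PGE2 and 1 mM NAD+ (final), 20 nM enzyme, Tris-HCl pH 8 with Tween 20, after 15 min compound preincubation at room temperature. Fluorescence change, last versus first of five reads.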
Tau fluor counter: counter-screen for tau fibril formation inhibitors. 280,000 compounds, 0.93% hits. Potency, µM (highest dose often 57.7 µM). tau K18 P301L Alexa594 fluorescence, heparin fibrillization; further: nearly all actives have a fitted effect of over 55% in size
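Human K18 P301L tau (15 uM unlabeled plus 0.24 uM Alexa 594-labeled, final) in 100 mM sodium acetate pH 7 was mixed with compound and 20 uM heparin and incubated 6 hr at 37 C.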
Tau fibril FP: tau fibrillization inhibition (FP) | K18 P301L tau heparin fibrillization, Alexa594 FP, 6 h | P10636 | 280,000 compounds, 0.39% hits | Potency, µM (doses to about 57.7 µM), most hits filed as inhibitors | AID 1468; further: nearly all actives have a fitted effect of over 55% in size
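K18 P301L tau (15 uM unlabeled/0.24 uM Alexa 594-labeled, final) + compound + heparin 20 uM final; 100 mM NaOAc pH 7; 6 hr 37 C; ThT 30 uM final added, 1 hr RT; FP ex 555/em 632 nm.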
Tau fibril ThT: blocks human tau fibril formation measured by thioflavin T; P10636; recombinant tau K18 P301L, heparin-induced fibrillization, ThT fluorescence; 270,000 compounds, 2.1% hits; Potency, µM (series often up to 57.4 µM), usual class: inhibitors; further: nearly all actives have a fitted effect of over 55% in size
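ThT emission at 510 nm, taken 1 hr after adding 30 uM dye, quantifies aggregates formed when 20 uM heparin acts on human tau K18 P301L for 6 hr at 37 C.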
NPSR antagonist: neuropeptide S receptor (human) antagonism, cAMP | Potency, µM (doses to about 38.3 µM), usual class: inhibitors | 220,000 compounds, 1% hits | CHO-NPSR cells, cAMP TR-FRET, antagonist mode | Q6W5P4 | AID 1461; further: nearly all actives have a fitted effect of over 50% in size
Of the large screens only hits and unclear results are named; the others gave an inactive call; [ ] = another dose, or the depositor's remark. Unless noted, the call rests on the fitted dose curve; in most records, active means well fitted curve in the direction sought with a large enough effect; inconclusive means small, poorly fitted or top-dose-only effect, or another doubt; inactive means no such curve, though single readings can be large; an effect the other way counts as inactive or inconclusive.

CCNc1c2c(nc3ccccc13)CC(C)(C)CC2=O	ALDH1A1 inh 14µM
Cc1cccc(C(=O)NNc2ncnc3c2cnn3-c2ccc(C)cc2C)c1	none (no result: ALDH1A1 inh, HPGD block, NPSR antagonist)
COc1ccc(OC)c(C2CC(=O)N3CN(c4ccccc4F)CSC3=C2C#N)c1 (centres undefined)	ALDH1A1 inh 4µM, HPGD block 25µM, Tau fibril FP 25µM, Tau fibril ThT 28µM
Cc1noc(C)c1C(=O)N1CCC[C@@]2(CCN(c3ccccc3)C2)C1	none (no result: Tau fluor counter, Tau fibril FP, Tau fibril ThT, NPSR antagonist)
Cc1cc(NS(=O)(=O)c2ccc3nc(-c4ccccc4)[nH]c3c2)ccc1Br	Tau fluor counter inconclusive, Tau fibril FP 7.9µM, Tau fibril ThT inconclusive (no result: ALDH1A1 inh, HPGD block, NPSR antagonist)
Cc1ccccc1OCCNc1cc(N2CCCCC2)ccc1[N+](=O)[O-]	Tau fluor counter inconclusive, Tau fibril ThT inconclusive
O=C(CCc1ccccc1)NC(NC(=S)Nc1cccc(Cl)c1)C(Cl)(Cl)Cl (centres undefined)	ALDH1A1 inh inconclusive, Tau fibril FP 14µM
N#C/C(=C\c1ccccc1OCc1ccc(C(=O)O)cc1)C(=O)Nc1ccc(O)cc1	ALDH1A1 inh 5.6µM, Tau fibril ThT inconclusive (no result: HPGD block)
Cc1cc(C)cc(-n2ccn(CC(=O)Nc3ccccc3C(F)(F)F)c(=O)c2=O)c1	none (no result: ALDH1A1 inh, HPGD block, NPSR antagonist)
CN(C)c1nc(-c2ccccc2)ncc1S(=O)(=O)c1ccccc1	ALDH1A1 inh inconclusive (no result: HPGD block)
COc1ccccc1NC(=O)c1ccc(NC(=O)CSc2nnnn2C)cc1	ALDH1A1 inh 0.794µM, Tau fibril ThT inconclusive
Cc1ccccc1NC(=S)N(Cc1ccccc1)Cc1cccnc1	none (no result: HPGD block)
Cc1cc(C)cc(OCc2nnc(N)s2)c1	none (no result: ALDH1A1 inh, HPGD block, Tau fibril ThT)
Nc1ccccc1C(=O)N/N=C1\C2CN3CCN(C2)CC1(c1ccccc1)C3	ALDH1A1 inh inconclusive, HPGD block inconclusive
Cc1ccc2c(c1)NCC(C(=O)NC1CCCCC1)O2 (centres undefined)	HPGD block 13µM
CCC(=O)N1CCc2cc(S(=O)(=O)NC(C(=O)NCCc3ccccc3)C(C)C)ccc21 (centres undefined)	none (no result: ALDH1A1 inh, HPGD block, NPSR antagonist)
O=C(Nc1ccc(Cl)cc1C(=O)O)c1ccc2c(c1)C(=O)N(Cc1ccco1)C2=O	ALDH1A1 inh 3.8µM, HPGD block inconclusive, Tau fibril FP inconclusive, Tau fibril ThT inconclusive
Cc1ccc(S(=O)(=O)Nc2ccc(S(=O)(=O)NC(C)(C)C)cc2)cc1	ALDH1A1 inh inconclusive
CCNc1ncnc2c1cnn2C	none (no result: HPGD block)
CCN1C(=O)c2cccc3c(S(=O)(=O)Nc4nc(C)cs4)ccc1c23	ALDH1A1 inh 3.5µM
COc1ccccc1NS(=O)(=O)c1ccc(O)c(C(=O)OCC(=O)N2c3ccccc3CC2C)c1 (centres undefined)	ALDH1A1 inh 7.9µM (no result: HPGD block)
CCCc1cc(-c2n[nH]c(C(=O)OCC)c2-c2cscn2)c(O)cc1O	ALDH1A1 inh 8.9µM, Tau fluor counter inconclusive, Tau fibril ThT inconclusive
CCCCn1c(NS(=O)(=O)c2ccccc2)c(S(=O)(=O)c2ccc(C)cc2)c2nc3ccccc3nc21	ALDH1A1 inh inconclusive, HPGD block inconclusive, Tau fibril ThT inconclusive
COc1ccc(N2C(=NC(C)=O)SC3CS(=O)(=O)CC32)cc1OC (centres undefined)	none
CCOC(=O)C1CCCN(CCCc2ccccc2)C1 (centres undefined)	none
Cc1ccc(-n2ncc3c(=O)n(CC#N)cnc32)cc1	ALDH1A1 inh inconclusive
Cc1cc2c(c(=O)o1)C(c1ccc([N+](=O)[O-])o1)C(C#N)=C(N)O2 (centres undefined)	Tau fibril FP inconclusive, Tau fibril ThT 14µM (no result: ALDH1A1 inh, HPGD block)
COC(=O)c1sc(-c2ccccc2)cc1NC(=O)Nc1ccc(F)cc1	Tau fluor counter inconclusive, Tau fibril FP 17.8µM (no result: ALDH1A1 inh, HPGD block, NPSR antagonist)
CCOC(=O)c1c(NC(=O)CC2SC(N)=NC2=O)sc2c1CCC(C)C2 (centres undefined)	ALDH1A1 inh 16µM
COc1ccc(N2C(=O)CC(N3CCN(c4nc5ccccc5s4)CC3)C2=O)cc1 (centres undefined)	ALDH1A1 inh 25µM
Cc1ccc(CN(Cc2cc3cc4c(cc3[nH]c2=O)OCCO4)Cc2nnnn2Cc2ccco2)cc1	ALDH1A1 inh inconclusive, HPGD block inconclusive, Tau fibril FP inconclusive, Tau fibril ThT 35µM
CC(SCC(=O)NC(C)C1CC2CCC1C2)C(=O)O (centres undefined)	none
CCCCSC1=C(C#N)C(c2ccccc2C)CC(=O)N1 (centres undefined)	HPGD block inconclusive
Cc1cc(C(=O)Cn2nc(C(=O)O)c3ccccc3c2=O)c(C)n1CCc1ccc(Cl)cc1	Tau fibril ThT inconclusive (no result: HPGD block)
COc1ccc(C(=O)NC(=S)Nc2ccc(NC(=O)c3ccco3)cc2)cc1[N+](=O)[O-]	Tau fibril ThT inconclusive
Cc1ccc(C(=O)N2CCN(c3ccccc3)CC2)cc1C	ALDH1A1 inh inconclusive
COc1ccc(CNC(=O)C/C(C)=N/NC(=O)COc2ccc(C)cc2Br)cc1	ALDH1A1 inh 10µM (no result: HPGD block)
CC1=C(C(N)=O)C(c2ccc(C(C)C)cc2)n2nc(SCc3ccccc3)nc2N1 (centres undefined)	none (no result: ALDH1A1 inh, HPGD block, NPSR antagonist)
COc1ccc(-c2onc3ccc(Cl)cc23)cc1	ALDH1A1 inh 20µM, HPGD block inconclusive
Cc1ccc(Cl)cc1NC(=O)Nc1nnc(N2CCCC(C)C2)s1 (centres undefined)	none (no result: ALDH1A1 inh, HPGD block, NPSR antagonist)
Cc1ccc(Nc2c(-c3ccccc3O)nc3cnccn23)cc1	Tau fluor counter 17.8µM[quencher] (no result: HPGD block)
CSc1nc2sc3c(c2c2nncn12)CCC3	ALDH1A1 inh 7.94µM
O=C(Nc1ccc2nc(-c3ccc(Br)o3)[nH]c2c1)c1cccs1	ALDH1A1 inh inconclusive, Tau fluor counter inconclusive, Tau fibril ThT inconclusive
O=C(COC(=O)c1c2c(nc3ccccc13)CCCC2)Nc1ccc2c(c1)OCO2	ALDH1A1 inh 8.9µM, Tau fluor counter inconclusive, Tau fibril ThT inconclusive, NPSR antagonist inconclusive
Cc1nc(S/C(=C/c2ccc(-c3ccc(C(=O)O)cc3)o2)C(=O)O)n[nH]1	Tau fibril ThT 4.5µM (no result: ALDH1A1 inh, HPGD block)
S=c1[nH]cc(-c2ccccc2)n1-c1cccc(Cl)c1	ALDH1A1 inh inconclusive, HPGD block inconclusive
COc1ccc(/C=C/C(=O)OCC(=O)Nc2ccc(Cl)c(S(=O)(=O)N(C)C)c2)cc1OC	ALDH1A1 inh inconclusive, HPGD block inconclusive, Tau fluor counter inconclusive, Tau fibril FP inconclusive
Cc1cc(NS(=O)(=O)c2ccccc2)cc(Cl)c1O	ALDH1A1 inh 7.1µM
O=[N+]([O-])c1cccc(S(=O)(=O)NCCCN2CCOCC2)c1	ALDH1A1 inh inconclusive
O=C1CC(N2CCN(c3ccc(O)cc3)CC2)C(=O)N1Cc1cccs1 (centres undefined)	ALDH1A1 inh 25µM, Tau fibril ThT inconclusive
CC(C)NS(=O)(=O)c1ccc(CCC(=O)NCc2ccncc2)cc1	none (no result: HPGD block)
CC1=C(C(=O)Nc2ccccc2)C(c2ccco2)C(C#N)=C(SCc2ccccc2)N1 (centres undefined)	ALDH1A1 inh inconclusive, HPGD block inconclusive, Tau fluor counter inconclusive, Tau fibril FP inconclusive, NPSR antagonist inconclusive
O=C1c2cccc(OCC(=O)N3CCCc4ccccc43)c2CCN1Cc1ccccc1	none
CC(=O)Oc1cccc(N2C(=O)C3C(C2=O)C2C=CC3C23CC3)c1 (centres undefined)	ALDH1A1 inh 20µM
